Assay results published in PubChem BioAssay AID1159580 (chemical genetic matrix, 2015).
Out of some 5,500 compounds screened, about 2,000 (36%) were called active. Roughly 18% stayed inconclusive and do not appear here. No stated cut-off is given here; in the data, active means normalized growth mostly below about 0.91 (no sharp cut-off); inconclusive means no clear call, values can overlap the other calls; inactive means mostly above about 0.92. Some of the results follow.

Assay: chemical genetic growth profiling, strain panel (AID 1159580);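 further: tested at 20 µM; growth read once vehicle control cultures reached saturation at 30 °C; 1 = growth at the plate median or of vehicle wells; lower values mean less growth of the strain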
Details: S. cerevisiae deletion strains, growth OD

Measured: normalized growth

COCCCCC(=NOCCN)c1ccc(C(F)(F)F)cc1
inactive: locus YAL040C, strain CLN3, active compounds read low 0.994 | locus YCL061C, strain MRC1 (second series), active compounds read low 0.997 | locus YDR363W, strain ESC2, active compounds read low 0.975 | locus YER002W, strain NOP16, active compounds read low 1 | locus YJR075W, strain HOC1, active compounds read low 0.992 | locus YNL153C, strain GIM3, active compounds read low 1.02 | locus YNL175C, strain NOP13, active compounds read low 1.01 | locus YNL197C, strain WHI3, active compounds read low 1 | locus YNL224C, strain SQS1, active compounds read low 1.02 | locus YNL322C, strain KRE1, active compounds read low 0.988 | locus YOR083W, strain WHI5 (second series), active compounds read low 0.993
